Source: PubChem (Paczesny and Yang Labs, IUPUI and University of Michigan)
ST2 IL33 inh = IL1RL1 inhibition. AlphaLISA ST2-Fc/biotin-IL-33 interaction, 1 h. AID 1259354. hit rate 2.3% among 78,000. Q01638. inhibition, % for hits at 17 µM; in the data active = inhibition above about 30%
Target sequence (Q01638 whole entry, looked up): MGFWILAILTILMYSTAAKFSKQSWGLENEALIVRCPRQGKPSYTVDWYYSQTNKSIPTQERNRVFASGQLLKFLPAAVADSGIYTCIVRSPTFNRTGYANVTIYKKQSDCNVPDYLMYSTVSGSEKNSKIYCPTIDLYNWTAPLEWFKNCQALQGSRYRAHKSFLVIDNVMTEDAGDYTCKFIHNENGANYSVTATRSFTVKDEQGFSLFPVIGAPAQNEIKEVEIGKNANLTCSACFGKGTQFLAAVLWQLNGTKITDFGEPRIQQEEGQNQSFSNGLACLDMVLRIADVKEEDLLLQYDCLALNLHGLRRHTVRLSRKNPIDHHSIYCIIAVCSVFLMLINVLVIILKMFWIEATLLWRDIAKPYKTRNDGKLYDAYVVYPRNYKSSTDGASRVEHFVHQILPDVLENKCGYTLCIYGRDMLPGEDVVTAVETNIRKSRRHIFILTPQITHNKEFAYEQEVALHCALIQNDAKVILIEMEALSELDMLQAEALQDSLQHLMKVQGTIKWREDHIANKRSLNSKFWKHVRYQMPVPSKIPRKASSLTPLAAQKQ
Hits are given with their value; n = inactive; ! = not active in a repeat. Shown is part of a subset that was picked to be rich in hits.

SMILES	ST2 IL33 inh
CC(C)c1csc(C2CC(=O)NCc3nc4ccccn4c32)n1 (stereo not drawn)	n
CC(C)c1ccc(NC(=O)c2ccc(Cl)cc2[N+](=O)[O-])cc1	n
CC(C)c1ccc(C2C(C#N)=C(N)OC3=C2C(=O)CC(C)(C)C3)cc1 (stereo not drawn)	n
Cc1c(C(C)NCCCc2ccccc2)cnn1-c1cccc(F)c1 (stereo not drawn)	n
CN1C[C@@H](NC(=O)c2ccccn2)C[C@H]1c1nc(-c2ccccn2)no1	n
COc1ccc(C=Nc2sc3c(c2C#N)CCC(C)C3)cc1OC (stereo not drawn)	39%
Cn1cc(CCC(=O)N2CCCC(C(=O)c3ccc(Oc4ccccc4)cc3)C2)cn1 (stereo not drawn)	n
O[C@@H]1C[C@@H](c2nc(-c3ccc4c(c3)OCO4)no2)N(Cc2ccc(Cl)cc2)C1	n
CCN(Cc1cccc(OC)c1O)CC1CCOCC1	n
O=C(Nc1ccc(-c2nc3ccccc3s2)cc1)C(F)(F)F	n
O=C(NC1CCCCCC1)c1cc2cc3ccc(Cl)cc3nc2o1	36%!
Cn1ccn2ncc(C(=O)N3CCn4nc(C(=O)N5CCCC5)cc4C3)c12	n
Cc1ccc(-c2nnc(SCC#CCO)o2)cc1	n
CCOCCc1nnc(NC(=O)Nc2ccccc2OC)s1	n
Cc1ccccc1OCCOc1ccc([N+](=O)[O-])cc1/C=C1\C(=O)NN(c2ccccc2)C1=O	35%
NC(=O)c1oc2ccccc2c1NC(=O)c1ccco1	n
O=C1C(=O)N(Cc2ccccc2)c2ccc(Br)cc21	30.0%
Oc1ccc(-c2[nH]ncc2Oc2ccccc2)c(O)c1O	51%
COc1cccc(CC2=NOC(C(=O)N3CCC(Oc4ccccc4OC)CC3)C2)c1 (stereo not drawn)	n
CN1CCN(Cc2cc([N+](=O)[O-])ccc2O)CC1	n
CN(CC1(CO)CC1)C(=O)CN1CCNCC1	n
O=C(Nc1ccc(F)c(F)c1)c1cnccn1	n
OCC1CCCN1Cc1cccc(Cl)c1 (stereo not drawn)	n
Cc1ccc(C2=NNC3(S2)C(=O)Nc2ccc(C)cc23)cc1 (stereo not drawn)	44%
COc1ccc(C(=O)N[C@@H]2CN(C(=O)NC3CCCCC3)CCC[C@H]2O)cc1	82.0%
SMILES	ST2 IL33 inh
Cc1nn(-c2ccccc2)c2c1C(c1cccc([N+](=O)[O-])c1)C(C#N)=C(N)O2 (stereo not drawn)	n
Cn1c(=O)c2c(nc(N3CCN(Cc4ccccc4)CC3)n2Cc2cccc(Cl)c2)n(C)c1=O	n
COC(=O)c1cnc(Nc2cc(Cl)c(OC)cc2OC)c2ccccc12	n
CCCCC1C=CCN1C(=O)Cc1c[nH]c(=O)n(C)c1=O (stereo not drawn)	n
CN1CCC(N2CC[C@@H]3[C@H]2C(=O)NC[C@H](CCC(=O)NCc2ccccc2)N3C)CC1	n
CSc1nnnn1-c1ccccc1	n
Cc1cccc(/C=C2\NC(=O)N(Cc3ccc(Cl)cc3)C2=O)c1	n
Cc1ccccc1OCc1nc(C#N)c(NCc2ccc(F)cc2)o1	34%
Cc1ccc(C(=O)N[C@H]2CO[C@H]3[C@@H]2OC[C@@H]3n2nnnc2-c2ccc(N(C)C)cc2)cc1	n
Cc1cc(O)c(C=Nc2cccc(C(=O)O)c2)c(C)c1Cl	n
CC1=C(C(=O)OCCCc2ccccc2)C(c2cccs2)NC(=O)N1C (stereo not drawn)	n
O=C(CSc1nc2c(sc3ccccc32)c(=O)n1CC1CCCO1)NC1CCCCC1 (stereo not drawn)	n
COc1ccc(NC(=O)C2CCCN(S(=O)(=O)c3cnc[nH]3)C2)cc1Cl (stereo not drawn)	n
CCCC1COCCN1C(=O)c1cc(=O)c2ccccc2o1 (stereo not drawn)	40%
COc1ccc(CCNC(C)=O)cc1	n
CCOc1ccc(NC(=O)CCC2CC(C)(C)OC2=O)cc1 (stereo not drawn)	n
COc1ccc(Nc2ccccc2)c(C)c1	37%
CCOc1ccc(N2COc3ccc(OCC)cc3C2)cc1	n
O=C(O)c1ccc(S(=O)(=O)c2ccc3c(c2)C(=O)N(c2nccs2)C3=O)cc1	n
COc1cccc(-n2cc(C(=O)NCCC(=O)N(C)C3CCCCC3)c3ccccc3c2=O)c1	n
COc1cccc(NC(=O)CN(c2ccc(Cl)c(Cl)c2)S(C)(=O)=O)c1	96%
CC1=C(C(N)=O)C(c2ccc(O)cc2)n2nc(SCc3ccccc3)nc2N1 (stereo not drawn)	n
Cc1ccc(C(=O)NCCCN(C)C)cc1Cl	n
O=C(N[C@H]1CO[C@H]2[C@@H]1OC[C@@H]2Nc1nccc(-c2ccc(-c3ccccc3)cc2)n1)N1CCOCC1	n
Cc1cccc2nc(C(=O)NC(C)CCn3cccn3)c(F)n12 (stereo not drawn)	n
SMILES	ST2 IL33 inh
CC1CCN(C(=O)Cn2c(=O)n(-c3ccc(F)cc3F)c(=O)c3sccc32)CC1	n
O=[N+]([O-])c1ccc(N2CCN(c3nc(N4CCN(CCO)CC4)nc4ccccc34)CC2)cc1	31%
CCC(C)OC1CCS(=O)(=O)C1 (stereo not drawn)	n
COc1cccc(NC(=O)/C(C#N)=C\c2cn(Cc3ccc(C)cc3)c3ccccc23)c1	30%
O=C(C1CCN(S(=O)(=O)c2ccccc2)CC1)N1CCCC(C(F)(F)F)C1 (stereo not drawn)	n
COCCn1c(=O)[nH]c2cc(C(=O)N3CCOCC3)ccc2c1=O	n
N.N.[Cl-].[Cl-].[Pt+4]	77%
CC1CC(C)CN(CCCNC(=O)C2CCN(S(C)(=O)=O)CC2)C1 (stereo not drawn)	n
O=C(c1ccc([N+](=O)[O-])cc1)N1CCSC1c1cccc(Cl)c1 (stereo not drawn)	n
Cc1ccc(C2(O)CCN(Cc3nc4c(cnn4C)c(=O)[nH]3)CC2)nc1	n
Cc1cccn2c(=O)c3cc(C(=O)Nc4ccccc4C#N)sc3nc12	n
COc1ccc(Nc2ccccc2C(=O)O)cc1	35%
COC(=O)C1C(=O)C2=C(CC1C)NC(C)=C(C(=O)OC(C)C)C2c1ccccc1Br (stereo not drawn)	n
CCSc1nnc(-c2ccc(C)c(S(=O)(=O)N(C)C)c2)c2ccccc12	n
Cc1ccccc1CSC1=NCCN1C(=O)c1ccc(S(=O)(=O)N2CCCC2)cc1	n
Cc1cnn(-c2ccc3nnc(-c4ccc(Cl)cc4)n3n2)c1	36%
Cc1cccc(Nc2nc(C)[nH]c2[N+](=O)[O-])c1	n
O=C(CCCNS(=O)(=O)c1cccs1)N1CCC(Cc2ccccc2)CC1	n
NC(=O)C1CCN([C@H]2[C@@H]3OC[C@@H](O3)[C@@H](NCc3cnc4ccccc4c3)[C@@H]2O)CC1	n
O=C(Cc1ccccc1)N(c1ccccc1)c1ccccc1	n
Cc1cccc(N2CCN(c3nc4nonc4nc3N3CCOCC3)CC2)n1	n
COc1ccccc1-n1c(SCC(=O)Nc2ccc(Cl)cc2)nc2c(c1=O)SCC2	n
Cc1ccc(Nc2c(-c3ccco3)nc3ccc(Br)cn23)cc1	n
O=C1c2ccccc2NC(c2ccc(Br)cc2)N1Cc1ccccc1 (stereo not drawn)	n
Cc1cnn(CCCn2ccnc2-c2cccc3nonc23)c1	n
SMILES	ST2 IL33 inh
COc1ccc2nc(Nc3ccc(F)cc3)sc2c1	n
N#CC1=C(N)Oc2[nH]c(=O)[nH]c(=O)c2C1c1cccc([N+](=O)[O-])c1 (stereo not drawn)	n
Cc1ccc(Cl)cc1NC(=O)c1cc2c(=O)n3cccc(C)c3nc2s1	n
CCCN(CCC)CCCNC(=O)c1cc2cc3ccc(Cl)cc3nc2o1	n
COc1ccc(C(=O)Nc2ccc(Cl)c(-c3nc4ncccc4o3)c2)cc1OC	n
O=[N+]([O-])c1ccc(CN2C[C@H](O)C[C@H]2c2nc(-c3cccc([N+](=O)[O-])c3)no2)cc1	n
Cc1cccc(C)c1NC(=O)CSc1nnc(-c2ccccc2)c(-c2ccccc2)n1	n
N#Cc1c(C(F)(F)F)cc(-c2cccs2)nc1SCC(=O)Nc1ccc([N+](=O)[O-])cc1	38%
C=C(C)C(C)(C)C(=O)N1CCN2C(=O)CNC(=O)C2C1 (stereo not drawn)	n
